Experimental data published in PubChem BioAssay (NCATS).
Where “and” joins values, the source holds several entries; their conditions need not be identical. Equal entries are not always repeated. Records with an inconclusive call do not appear. Where a call stands in place of a potency, no number is given. Calls of active or inactive are those of the source. Calls come from the whole dose curve; as a rule, active = well fitted activation curve with a large enough effect in the signal ratio; inconclusive = small, poorly fitted or top-dose-only effect, or effect the other way, or a change in a side signal; inactive = flat fitted curve, though single readings scatter; the % refers to the signal ratio.

Assay: qHTS assay for small molecule agonists of the antioxidant response element (ARE) signaling pathway (AID 651741)
Conditions: HepG2 ARE-bla reporter, beta-lactamase FRET ratio, 16 h; series mostly up to 96 µM
From the text: National Center for Advancing Translational Sciences [NCATS]
NIH Chemical Genomics Center [NCGC]
U.S. Environmental Protection Agency [EPA]
National Institutes of Environmental Health Sciences [NIEHS]
National Toxicology Program [NTP]
Oxidative stress has been implicated in the pathogenesis of a variety of diseases ranging from cancer to neurodegeneration. The antioxidant response element (ARE) signaling pathway plays an important role in the amelioration of oxidative stress. The CellSensor ARE-bla HepG2 cell line (Invitrogen) can be used for analyzing the Nrf2/antioxidant response signaling pathway. Nrf2 (NF-E2-related factor 2) and Nrf1 are transcription factors that bind to AREs and activate these genes. The CellSensor ARE-bla Hep G2 cell line contains a beta-lactamase reporter gene under control of the Antioxidant Response Element (ARE) stably integrated into HepG2 cells. The activation of the report gene under culture conditions can be detected by fluorescence intensity. This cell line can be used to screen chemicals in a 1536-well plate format and to identify agonists that induce oxidative stress.
The ARE-bla cells were dispensed at 2,000 cells/5 ul/well in 1536-well black wall/clear bottom plates using a Multidrop dispenser. After the assay plates were incubated at a 37 C/5% CO2 incubator for 5 hours, 23 nL of compounds dissolved in DMSO, positive controls or DMSO only was transferred to the assay plate by a pin tool. The plates were incubated at 37 C for 16 hours. After 1 uL of LiveBLAzer B/G FRET substrate was added using a Flying Reagent Dispenser, the plates were incubated at room temperature for 2 hours, and fluorescence intensity was measured by an Envision plate reader.
Potency is the fitted concentration of half-maximal effect.

| Compound | Potency |
| --- | --- |
| CCCCNC(=O)NS(=O)(=O)c1ccc(C)cc1 | inactive |
| C[C@]12C=CC(=O)C=C1CC[C@H]1[C@@H]3C[C@@H](O)[C@](O)(C(=O)CO)[C@@]3(C)C[C@H](O)[C@@]12F | inactive |
| COc1cc(Cc2cnc(N)nc2N)cc(OC)c1OC | inactive |
| Nc1ncn([C@@H]2O[C@H](CO)[C@@H](O)[C@H]2O)c(=O)n1 | 1.37 µM (active) and 1.88 µM (active) |
| CCCCOCCOCCOCc1cc2c(cc1CCC)OCO2 | inactive |
| C[C@]12CCC(=O)C=C1CC[C@@H]1[C@@H]2C(=O)C[C@@]2(C)[C@H]1CC[C@]2(O)C(=O)CO | inactive |
| Nc1nc(N)c2nc(-c3ccccc3)c(N)nc2n1 | 54.5 µM (active) and 33.5 µM (active) |
| CC(=O)Nc1nnc(S(N)(=O)=O)s1 | inactive |
| O=c1[nH]c(=O)n([C@H]2C[C@H](O)[C@@H](CO)O2)cc1Br | inactive |
| O=C(O)CCCCCCCC(=O)O | inactive |
| Cc1ccc(S(=O)(=O)NC(=O)NN2CCCCCC2)cc1 | inactive |
| CN=C(NC#N)NCCSCc1nc[nH]c1C | inactive |
| NC(=O)N1c2ccccc2C=Cc2ccccc21 | inactive |
